Results published in PubChem BioAssay (NCI).
This is part of a sample that, as a whole, favours compounds with a hit. Of some 79,000 tested, about 15% had one in any assay. Unmarked numbers belong to inactive results. No stated cut-off is given here; in the data, active means growth inhibition above about 70%; inactive means the rest.

experiment: NCI Yeast Anticancer Drug Screen. Data for the cln2 rad14 strain (AID 165);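 further: 0% = growth equal to vehicle treated cultures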; conditions: S. cerevisiae cln2 rad14 strain, at 50.0 µM, active compounds read high
How it was run: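 Strain: cln2 rad14 yeast, altered in cell cycle control and DNA damage repair. Read-out: growth inhibition vs vehicle.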

SMILES | growth inhibition
COc1cc(/C=C(\C#N)C(=O)c2ccccc2)ccc1OCc1ccccc1 | 1.25%
COC(=O)c1[nH]c(=O)c(C#N)c(C(=O)OC)c1C(=O)c1ccccc1 | 19.2%
CCCNc1ccc(C2=NCCCN2)cc1 | 7.25%
Nc1ccc(N)c([N+](=O)[O-])c1 | -39%
COc1cc2cc(OC(C)=O)c3cc4c(cc3c2c(OC)c1OC)OCO4 | -5.2%
CC(=O)OCC1OC(OC2=C(CC=C(C)C)C(=O)c3ccccc3C2=O)C(OC(C)=O)C(OC(C)=O)C1OC(C)=O (stereo not drawn) | -15%
CNS(=O)(=O)c1ccc(Cl)c(Cl)c1 | -55%
CCCCC1(CC)COC(CCC)OC1 (stereo not drawn) | -22.6%
O=C1C=C(Nc2ccc([N+](=O)[O-])cc2)c2ccccc2C1=O | 4.65%
C#CC(C)(O)c1ccc(Cl)cc1 (stereo not drawn) | -7.35%
NCC(=O)CCC(=O)O | -4.95%
COc1ccc(C2OC(N)=C(O)C2=O)cc1OC (stereo not drawn) | 11.2%
O=C1OC[C@H]2[C@H](c3ccc(O)c(O)c3)c3cc(O)c(O)cc3C[C@H]12 | 15.8%
CCN=c1cc2sc3cc(NCC)c(C)cc3nc-2cc1C | -14.4%
O=[N+]([O-])c1ccc(/C=C/C=C/c2ccccc2)c(Cl)c1 | -45.1%
CC(C)NC(=O)OCc1c(COC(=O)NC(C)C)c(-c2ccc(Cl)c(Cl)c2)n2c1SCC2 | -1.35%
O=[N+]([O-])c1cccc(N=Nc2ccc(O)cc2O)c1 | 15.6%
O=c1[nH]cc(Cl)cc1O | -40.9%
CCN(CC)c1ccc2nc3ccc(=[N+](CC)CC)cc-3oc2c1 | -165%
O=C1OC(=O)C2C1C1(Cl)C(Cl)=C(Cl)C2(Cl)C2C(=O)OC(=O)C21 (stereo not drawn) | -9.45%

SMILES | growth inhibition
CNc1nc(NC)c2cn[nH]c2n1 | -9.25%
CC1=CC(C)(C)NC(=S)N1c1ccc(S(=O)(=O)O)c2cccc(S(=O)(=O)O)c12 | -30.9%
CC(C)=NNc1ccc([N+](=O)[O-])cc1[N+](=O)[O-] | 25.4%
Cc1c(C(=O)O)c(=O)n(-c2ccccc2)n1C | 11%
O=c1cc(-c2ccccc2)[nH]c(=S)[nH]1 | -24.8%
C=CCNC(=O)c1ccc(OC)cc1 | 1.7%
CC[N+](C)(CC)CCO | 10.7%
Cc1cccc(C(=O)N(C(C)C)C(C)C)c1 | -50.8%
NC(C(=O)O)c1ccc([N+](=O)[O-])cc1 (stereo not drawn) | 7.25%
OC1OC(COC(c2ccccc2)(c2ccccc2)c2ccccc2)C(O)C(O)C1O (stereo not drawn) | 14.4%
Cc1ccc(/C(C#N)=C/c2ccc3c(c2)OCO3)cc1 | -14.3%
O=c1cc(-c2ccccc2)nc2cc(-c3ccco3)[nH]n12 | 7.9%
CCOC(=O)C(O)C(O)C(=O)OCC (stereo not drawn) | -16.7%
Oc1ccc(O)cc1 | -22.6%
COc1cccc(COC(=O)Nc2ccccc2)c1OC | 21.5%
CC(=O)Nc1cccc(NC(C)=O)n1 | -5%
Cc1cc(N)ccc1-c1ccc(N)cc1C | -39%
C=CCOC(=O)C(=O)OCC=C | 1.95%
S=c1nn[nH]c2ccccc12 | 8.1%

experiment: NCI Yeast Anticancer Drug Screen. Data for the bub3 strain (AID 167); conditions: S. cerevisiae bub3 mutant strain, at 50.0 µM, active compounds read high
How it was run: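 Mutant yeast screening strain plus compound; vehicle-treated cultures serve as the 0% inhibition reference.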

SMILES | growth inhibition
COc1cc(/C=C(\C#N)C(=O)c2ccccc2)ccc1OCc1ccccc1 | -26.7%
COC(=O)c1[nH]c(=O)c(C#N)c(C(=O)OC)c1C(=O)c1ccccc1 | -25.1%
CCCNc1ccc(C2=NCCCN2)cc1 | 17.5%
Nc1ccc(N)c([N+](=O)[O-])c1 | -14.8%
COc1cc2cc(OC(C)=O)c3cc4c(cc3c2c(OC)c1OC)OCO4 | -21.9%
CC(=O)OCC1OC(OC2=C(CC=C(C)C)C(=O)c3ccccc3C2=O)C(OC(C)=O)C(OC(C)=O)C1OC(C)=O (stereo not drawn) | -12.7%
CNS(=O)(=O)c1ccc(Cl)c(Cl)c1 | -25.4%
CCCCC1(CC)COC(CCC)OC1 (stereo not drawn) | -12.2%
O=C1C=C(Nc2ccc([N+](=O)[O-])cc2)c2ccccc2C1=O | -12.9%
C#CC(C)(O)c1ccc(Cl)cc1 (stereo not drawn) | -26.4%
NCC(=O)CCC(=O)O | -0.85%
COc1ccc(C2OC(N)=C(O)C2=O)cc1OC (stereo not drawn) | -30.1%
O=C1OC[C@H]2[C@H](c3ccc(O)c(O)c3)c3cc(O)c(O)cc3C[C@H]12 | 23.7%
CCN=c1cc2sc3cc(NCC)c(C)cc3nc-2cc1C | -15.4%
O=[N+]([O-])c1ccc(/C=C/C=C/c2ccccc2)c(Cl)c1 | -4.85%
CC(C)NC(=O)OCc1c(COC(=O)NC(C)C)c(-c2ccc(Cl)c(Cl)c2)n2c1SCC2 | 2.9%
O=[N+]([O-])c1cccc(N=Nc2ccc(O)cc2O)c1 | 4.2%
O=c1[nH]cc(Cl)cc1O | 13.2%
CCN(CC)c1ccc2nc3ccc(=[N+](CC)CC)cc-3oc2c1 | -246%
O=C1OC(=O)C2C1C1(Cl)C(Cl)=C(Cl)C2(Cl)C2C(=O)OC(=O)C21 (stereo not drawn) | 25.3%

SMILES | growth inhibition
CNc1nc(NC)c2cn[nH]c2n1 | -3.9%
CC1=CC(C)(C)NC(=S)N1c1ccc(S(=O)(=O)O)c2cccc(S(=O)(=O)O)c12 | 4.3%
CC(C)=NNc1ccc([N+](=O)[O-])cc1[N+](=O)[O-] | -5.75%
Cc1c(C(=O)O)c(=O)n(-c2ccccc2)n1C | -16.9%
O=c1cc(-c2ccccc2)[nH]c(=S)[nH]1 | 9.1%
C=CCNC(=O)c1ccc(OC)cc1 | -4.5%
CC[N+](C)(CC)CCO | 2.9%
Cc1cccc(C(=O)N(C(C)C)C(C)C)c1 | 26.2%
NC(C(=O)O)c1ccc([N+](=O)[O-])cc1 (stereo not drawn) | -0.4%
OC1OC(COC(c2ccccc2)(c2ccccc2)c2ccccc2)C(O)C(O)C1O (stereo not drawn) | -3.7%
Cc1ccc(/C(C#N)=C/c2ccc3c(c2)OCO3)cc1 | 47.8%
O=c1cc(-c2ccccc2)nc2cc(-c3ccco3)[nH]n12 | -2.6%
CCOC(=O)C(O)C(O)C(=O)OCC (stereo not drawn) | -2.85%
Oc1ccc(O)cc1 | -0.85%
COc1cccc(COC(=O)Nc2ccccc2)c1OC | 42.5%
CC(=O)Nc1cccc(NC(C)=O)n1 | 7.8%
Cc1cc(N)ccc1-c1ccc(N)cc1C | -23.1%
C=CCOC(=O)C(=O)OCC=C | 5.35%
S=c1nn[nH]c2ccccc12 | 7.8%
